The full ranking holds about 33,000 sequences; the median of “E-score (-0.5 to 0.5)” is about -0.01, and the highest 2% start at about 0.26. Many of the other results were omitted from the sample, so the highest values are more common in it than they were.
biological target: Ste12 (UniProt P13574); test: PBM E-score (8-mer binding enrichment) (E-score (-0.5 to 0.5)); higher = stronger / more preferred TF binding; conditions: protein concentration: 200 nM; construct: GST-DNA-binding domain
Procedure: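 Universal 'all 10-mer' protein binding microarrays (Agilent AMADID 015681) probed with GST-tagged S. cerevisiae TFs (full-length or DBD) made by in vitro transcription/translation (PURExpress), about 100-200 nM. Bound TF was detected with fluorescent anti-GST. Each ungapped 8-mer (which stands for itself and its reverse complement) is scored by the PBM enrichment score (E-score), a modified Wilcoxon-Mann-Whitney statistic from -0.5 to +0.5, computed with the Universal PBM Analysis Suite. Scale: above 0.35 generally sequence-specific binding.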

Sequence of UniProt P13574 (P13574 whole entry, the tested form may be a part): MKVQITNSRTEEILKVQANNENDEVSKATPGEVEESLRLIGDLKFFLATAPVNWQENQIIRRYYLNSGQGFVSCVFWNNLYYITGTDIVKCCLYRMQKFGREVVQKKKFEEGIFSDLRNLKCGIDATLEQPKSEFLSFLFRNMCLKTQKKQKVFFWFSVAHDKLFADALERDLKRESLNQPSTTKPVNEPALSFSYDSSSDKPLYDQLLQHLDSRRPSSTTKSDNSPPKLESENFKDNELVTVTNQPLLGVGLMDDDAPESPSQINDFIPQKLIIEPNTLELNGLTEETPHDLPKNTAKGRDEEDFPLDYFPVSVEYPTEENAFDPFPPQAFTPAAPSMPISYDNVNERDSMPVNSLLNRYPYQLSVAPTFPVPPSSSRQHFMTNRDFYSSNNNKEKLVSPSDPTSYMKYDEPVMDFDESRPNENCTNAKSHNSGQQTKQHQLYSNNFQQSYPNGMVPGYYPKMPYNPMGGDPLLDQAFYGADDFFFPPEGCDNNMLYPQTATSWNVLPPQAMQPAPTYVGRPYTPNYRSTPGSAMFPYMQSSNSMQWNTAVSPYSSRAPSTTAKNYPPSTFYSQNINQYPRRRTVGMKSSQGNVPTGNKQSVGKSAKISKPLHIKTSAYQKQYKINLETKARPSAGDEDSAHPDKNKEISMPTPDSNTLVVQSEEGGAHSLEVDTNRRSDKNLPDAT

Sequence	PBM E-score
AGGAGGGG	0.285
ATTAAATA	0.292
AGAATATA	0.0722
CGAAGACG	-0.13
AAACGATT	0.165
GTGTGAAC	0.169
CAAACTTA	0.276
CCCAGCGG	-0.192
CTACAAAA	0.228
GTTCAGAA	-0.0378
ACGTTTAG	-0.156
ACGAATGA	0.135
ACAGAATA	0.0915
ATAACTAT	0.0787
ACACATAA	0.19
GAATTCTC	0.262
AAGATGAA	0.18
GCTTGATA	0.083
AAAATAAG	0.183
CATTTCCC	0.295
GTTTTTTA	0.149
GTGTAGGA	0.0365
AGAAAAGC	0.127
AGGAAACA	0.19
ACCGATGC	-0.0639

Sequence	PBM E-score
AGCGCGGC	0.0144
CAACAGAC	-0.018
CCAAACCC	0.194
CCAGCAGG	-0.107
AACGCTAA	-0.0143
CTAAAAGA	0.0876
ATAAATTG	0.321
GCGACCTA	-0.062
CACTTAAC	-0.121
AGAACAAG	0.0467
GAGAGAAC	-0.0294
AAAAGTAA	0.287
CCGCCAGG	-0.206
TTACCAAA	0.263
GATGGGCA	-0.0542
CGGTAGAA	-0.142
CTAAAAAC	0.023
CTTTGATA	0.179
AAACATAC	0.241
GGTTAAAA	0.256
CGGTAAAA	0.198
AAATAATT	0.294
CTATTTAA	0.194
AATTAAAG	0.103
AATTGAAA	0.412

Sequence	PBM E-score
AGTGCGGA	0.0511
CAACTTAA	0.0143
CACTATGC	-0.0894
TAATAAAA	0.225
CTTTCGGA	0.0344
CGGCCCGA	0.078
ATCATTAA	0.298
ACAAAAAT	0.288
ATCATCTC	0.0683
ATTGTAGC	0.0213
CTCCCCTA	-0.0541
GGGTTTGA	0.18
GAATAATA	0.286
ATGCCTCG	0.00724
ACCAAAAA	0.27
AAACCCCC	-0.122
GATGAGTA	0.0183
TAAAAGAA	0.0708
CAATCATC	-0.0782
AAACATCC	0.249
GAGTTTGA	0.0997
AAAATGAT	0.317
GTGTACAC	-0.224
CCACAAGG	-0.107
AGTTTCAA	0.307

Sequence	PBM E-score
GTCTTATA	0.0618
CTACCCTC	-0.0776
CCCCACCG	0.137
GTAACAAA	0.312
GCCAGCTA	-0.192
GATTTATA	0.182
CCTAGACG	-0.134
AATAATAC	0.198
GGCGCTTA	0.0142
ATCTCTTA	0.197
ACTCGAAT	-0.144
CTATTTTA	0.232
GAGGTAAA	0.334
ACTGTGGA	-0.123
CGCCGGCG	0.275
CTTTCGAA	0.0433
CTATAAAA	0.235
ATAGCAGA	-0.0552
AAATTTGC	0.0182
GCATGCCC	0.105
GCAATAAC	0.0195
AATCAATG	0.0688
GGCCACAA	0.0783
GATTTCGC	0.2
CTAGATCA	-0.22

Sequence	PBM E-score
AAAAACCG	0.178
AAAAGTGG	0.139
AAAAAGCG	0.317
CTATATAC	0.162
TCGATACA	0.19
GCCTCCCA	-0.104
TTGATAAA	0.277
GCCTGGGA	-0.23
TATGGGAA	0.0435
GTCACTAA	0.0793
ACTTAAAA	0.183
CCTATAGA	0.00311
GATCAAAA	0.194
AGTTGAAA	0.19
ACAGAAGG	-0.173
CACCCTCC	0.213
ATGTTCTC	-0.124
GCCAACTA	-0.196
ACTACTTC	-0.0884
CTTATAAA	0.223
CCGGCTAC	0.0776
CTAGATTA	-0.0366
AACTTATC	0.0734
ACCATCGC	0.0245
AAGTAACT	0.0625

Sequence	PBM E-score
CTCCCCGC	0.386
AGACAGCT	-0.111
TATGGACA	-0.00254
CTTGAGTA	-0.208
CTCAAGCA	-0.0187
AATATATT	0.326
AATATCAA	0.283
ACGATGAC	-0.173
AAACACAC	0.243
GACTGCCA	0.107
ATTTTAAC	0.19
ATATTAAT	0.298
TCTTAAAA	0.156
CTACCGAA	-0.131
TCGTAAAA	0.279
ATACGTTG	-0.0291
AGCGGGGA	0.111
ACCCGCCG	0.137
CAATGCGA	-0.00861
ACCCCACC	0.373
AAAACATC	0.301
AAAGATAT	0.273
AAAACAAT	0.225
AGCCTCTC	-0.234
AGAAAGTA	0.138

Sequence	PBM E-score
ATGTTACC	0.175
ATAACCAG	-0.0264
CTATATAA	0.174
AGCAAACG	-0.0967
AAAAGTGA	0.267
AGATCGTG	0.0231
AGGGCGTG	-0.116
AAGAAAAT	0.254
GTGTAAAA	0.15
GTATTAAC	0.132
TACCTAAA	0.138
ATATTTCA	0.139
TTCATAAA	0.324
GCGGGGTA	0.143
ACCACTTG	0.0214
GACCTCAC	-0.15
ATGTTTGC	0.0377
CCGGCCCG	0.00367
AAGACCTA	-0.0739
ACAAAGCA	0.29
GAAACAGC	0.232
AACAAAAT	0.11

Source: the supplement of paper PMC3334620
